Records with an inconclusive call do not appear. A call without a number means that no potency is given here. Values without a mark were called inactive. The source made the active and inactive calls. Calls come from the whole dose curve; as a rule, active = well fitted inhibition curve with a large enough effect; inconclusive = small, poorly fitted or top-dose-only effect; inactive = flat fitted curve, though single readings scatter. *1 amine or outer side, *2 acyl side, *3 side chain or, on linkers, in order; H or OH if unused. Where a SMILES comes first, the peptide text is derived from it. [ ]: non-standard residue; d: D form. X4 = CC(C)=CCc1cc(C(O)C(N[*:1])C(=O)[*:2])ccc1O
What follows are compounds tested against Phospholipid hydroperoxide glutathione peroxidase GPX4 (Homo sapiens) (UniProt P36969) (assay: Primary qHTS Assay for Inhibitors of Recombinant Selenoprotein Glutathione Peroxidase 4 (GPX4) (AID 1845192; note: nearly all actives have a fitted effect of over 65% in size)). Settings: recombinant GPX4, GR-coupled NADPH fluorescence, 15 min; series mostly up to 50 µM.
Sequence of Phospholipid hydroperoxide glutathione peroxidase GPX4 (Homo sapiens) (P36969 whole entry, looked up): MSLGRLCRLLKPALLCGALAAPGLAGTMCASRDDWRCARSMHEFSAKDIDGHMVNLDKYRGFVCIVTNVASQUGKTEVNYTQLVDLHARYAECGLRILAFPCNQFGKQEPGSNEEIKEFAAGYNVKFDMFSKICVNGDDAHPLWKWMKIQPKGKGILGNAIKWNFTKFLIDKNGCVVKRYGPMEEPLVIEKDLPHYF
Source text: Assay Provider: Elias S.J. Arner MD PhD.
Department of Medical Biochemistry and Biophysics
Karolinska Institutet, Solna, Stockholm, Sweden
Selenoprotein glutathione peroxidases (GPX), like the ubiquitously expressed GPX1 and the ferroptosis modulator GPX4, enact their antioxidant activities by reducing hydroperoxides using glutathione. […] GPX1 and GPX4 inhibitors have thus shown promise as anti-cancer agents. Existing inhibitors are often promiscuous, or modulate GPX activity only indirectly, so novel direct inhibitors identified through screening against GPX1 and GPX4 could be valuable. Here, we developed optimized glutathione reductase (GR)-coupled GPX assays for the biochemical high-throughput screen (HTS) of almost 12,000 compounds with known mechanisms of action. Initial hits were triaged using a GR counter-screen, assessed for isoform specificity using a separate GPX2 assay, and were assessed for general selenocysteine-targeting activity using a thioredoxin reductase (TXNRD1) assay. With this suite of assays, we identified novel GPX1/GPX2- and GPX4-specific inhibitors and can here present a validated pipeline for future discovery research for selenoprotein-targeting agents.
SEQUENCE No. (e.g., 1, 2, 3, etc.); […] (e.g., Cells, Incubation, Reagent, etc.); VALUE; DESCRIPTION.
1; Reagent 1; 3 uL; 333.33 nM GPx4 enzyme or no enzyme control in 1536-well, black, solid Greiner assay plate.
2; Compound; 25 nL; Kalypsis pin tool (Wako USA) equipped with a 1536-well pin head.
3; Incubation; 30 min; room temperature.
4; Reagent 2; 1 uL; 500 nM GR, 5 mM GSH, 2.5 mM NADPH solution
5; Reagent 3; 1 uL; 2.5 mM CHP in 50% EtOH.
6; Detection; Fluorescence; ViewLux microplate reader, excitation 340 nm and emission 450 nm.
7; Incubation; 15 min; room temperature.
8; Detection; Fluorescence; ViewLux microplate reader, excitation 340 nm and emission 450 nm.
NOTES (numbers refer to Sequence numbers above)
1. 3 µL of 333.33 nM GPX4 and 0.016% BSA in assay buffer (50 mM Tris-HCl, 2 mM EDTA (pH 7.5), 150 mM NaCl) was added to columns 3-48 of 1536-well plates using a BioRAPTR Flying Reagent Dispenser (Let's Go Robotics (LGR), Carlsbad, CA). A no-enzyme control (0.01% BSA in TES assay buffer) was added to columns 1-2.
2. 25 nL, library and DMSO controls were added to each well with a pin tool (Kalypsys).
3. The assay plates were incubated for 30 minutes at room temperature.
4. 1 µL of master mix (500 nM glutathione reductase (GR), 5 mM reduced glutathione (GSH), 2.5 mM NADPH in assay buffer) was added.
5. 1 µL of cumene hydroperoxide (CHP) ([2.5 mM] in 50% EtOH) was then added within 5 minutes to initiate the reaction. Final concentrations were: 200 nM GPX4, 1 mM GSH, 0.5 mM CHP, 0.5 mM NADPH, 100 nM GR, 0.01% BSA.
6. Initial fluorescence readout (t=0) at 340/450 nm was measured using a ViewLux multimodal detector (PerkinElmer, Waltham, MA).
8. Endpoint fluorescence readout (t=15) at 340/450 nm was measured 15 min after room temperature incubation.

| Structure (SMILES) | Potency | activity change, negative = inhibition |
| --- | --- | --- |
| CC(C)C1=CC2C(CC[C@]2(C)O)[C@](C)(O)CC1 (stereo not given in full) | inactive | – |
| CC1(C)CCC2(C(=O)OC3OC(CO)C(O)C(O)C3O)CCC3(C)C(=CCC4C5(C)CCC(O)C(C)(C(=O)O)C5CCC43C)C2C1O (stereo not given) | inactive | – |
| CC(O)c1cc(C(=O)N[C@@H](C)Cn2ccc(-c3ccc(C#N)c(Cl)c3)n2)n[nH]1 (stereo not given in full) | inactive | – |
| CCCC1(c2ccccc2)NC(=O)N(CC(=O)N(C)Cc2c(F)cccc2Cl)C1=O (stereo not given) | inactive | – |
| COc1ccc([C@@]2(O)c3c(ccc(CC=C(C)C)c3O)NC(=O)[C@@H]2OC)cc1 | inactive | – |
| CC(=O)O[C@@H]1[C@@H](CO)O[C@@](CO)(O[C@H]2O[C@H](COC(=O)/C=C/c3ccccc3)[C@@H](O)[C@H](O)[C@H]2O)[C@H]1O | inactive | – |
| COC(=O)C12CCC(C)C(C)C1C1=CCC3C4(C)CCC(OC(C)=O)C(C)(C)C4CCC3(C)C1(C)CC2 (stereo not given) | inactive | – |
| CC(=O)O[C@@H]1[C@H](O)[C@@H](O[C@@H]2O[C@@H](C)[C@H](O[C@@H]3OC[C@@H](O)[C@H](O[C@@H]4OC[C@@H](O)[C@H](O)[C@H]4O)[C@H]3O)[C@@H](O[C@@H]3O[C@H](CO)[C@@H](O)[C@H](O)[C@H]3O)[C@H]2O)[C@H](OC(=O)[C@]23CCC(C)(C)C[C@H]2C2=CCC4[C@@]5(C)CC[C@H](O[C@@H]6O[C@H](C(=O)O)[C@@H](O)[C@H](O[C@@H]7OC[C@@H](O)[C@H](O)[C@H]7O)[C@H]6O[C@@H]6O[C@H](CO)[C@H](O)[C@H](O)[C@H]6O)[C@@](C)(C=O)C5CC[C@@]4(C)[C@]2(C)CC3)O[C@@H]1C (stereo not given in full) | – | 2.64% [at 9.73 µM] |
| CC(=O)C1=CCC2C3CCC4CC(O[C@@H]5O[C@H](CO)[C@@H](O[C@@H]6O[C@@H](C)[C@H](O)[C@@H](O)[C@H]6O)[C@H](O)[C@H]5O[C@@H]5O[C@H](CO)[C@@H](O)[C@H](O)[C@H]5O)CCC4(C)C3CCC12C (stereo not given in full) | inactive | – |
| Cn1ncnc1COc1nn2c(-c3cc(F)ccc3F)nnc2cc1C(C)(C)C | inactive | – |
| CC(C)=CCC[C@](C)(O)[C@H]1CC[C@]2(C)[C@@H]1[C@H](O)CC1[C@@]3(C)CC[C@H](O)C(C)(C)C3[C@@H](O[C@@H]3O[C@H](CO)[C@@H](O)[C@H](O)[C@H]3O[C@@H]3OC[C@@H](O)[C@H](O)[C@H]3O)C[C@]12C (stereo not given in full) | inactive | – |
| CCOc1cc(C(=O)N2CCC(N3CCN(C)CC3)CC2)ccc1Nc1ncc2c(n1)N(C1CCCC1)c1ccccc1C(=O)N2C | inactive | – |
| C=C[C@H]1[C@H](O[C@@H]2O[C@H](CO)[C@@H](O)[C@H](O)[C@H]2O)OC=C(C(=O)OC)[C@H]1C/C=C(/C=O)[C@@H]1C(C(=O)OC)=CO[C@@H](O[C@@H]2O[C@H](CO)[C@@H](O)[C@H](O)[C@H]2O)[C@@H]1C=C | inactive | – |
| CC(C)=CCc1cc(C(O)C2NC(=O)CNC(=O)C(Cc3c[nH]c4ccccc34)NC(=O)C3CCCN3C(=O)CNC(=O)C(C(C)C)NC(=O)CNC2=O)ccc1O (stereo not given) (cyclo(G[X4]GVGPW); configuration not given here) | inactive | – |
| C[C@@H]1C[C@@H]2O[C@H]2/C=C\C=C\C(=O)Cc2c(Cl)c(O)cc(O)c2C(=O)O1 | inactive | – |
| CN(C)C1CCN(C(=O)c2ccc(NC(=O)Nc3ccc(-c4nc(N5CCOCC5)nc(N5CCOCC5)n4)cc3)cc2)CC1 | inactive | – |
| CC1(C)C2CC=C(COC3OC(COC4OCC(O)(CO)C4O)C(O)C(O)C3O)C1C2 (stereo not given) | inactive | – |
| C/C=C1\[C@H](O[C@@H]2O[C@H](CO)[C@@H](O)[C@H](O)[C@H]2O)OC=C(C(=O)OC)[C@H]1CC(=O)OC[C@H]1O[C@@H](OCCc2ccc(O)cc2)[C@H](O)[C@@H](O)[C@@H]1O | inactive | – |
| COc1cc(-c2ncn(/C=C\C(=O)OC(C)C)n2)cc(C(F)(F)F)c1 | inactive | – |
| COC(=O)C[C@H]1C(C)(C)[C@H](OC(=O)C(C)C)[C@@]2(O)C(=O)[C@]1(C)C1CC[C@]3(C)C(CC(=O)O[C@H]3c3ccoc3)[C@]13O[C@@H]32 (stereo not given in full) | inactive | – |

| Structure (SMILES) | Potency | activity change, negative = inhibition |
| --- | --- | --- |
| CCn1cc(NC(=S)Nc2cc(Cl)ccc2OC)c(C(N)=O)n1 | inactive | – |
| C/C=C/C=C/C(=O)N1CC[C@]23c4ccccc4N[C@H]4N(C)c5cccc6c5[C@@]42CCN([C@H]6C2OC2(C)C)[C@H]13 (stereo not given in full) | inactive | – |
| O=C(OC[C@H]1O[C@H](O[C@]2(CO)O[C@H](CO)[C@@H](O)[C@@H]2O)[C@H](O)[C@@H](O)[C@@H]1O)c1ccccc1 | inactive | – |
| CC(C)c1cc(C(=O)N2CC[C@@H](NC(=O)C3CC3)C2)n[nH]1 | inactive | – |
| CC1(C)CCCC2(C)C1C(O)C=C(CO)C2(O)CO (stereo not given) | inactive | – |
| COC(=O)c1ccnc(-c2cc(C(=O)NCCc3ccccc3)ccn2)c1 | inactive | – |
| O=C1Nc2ccccc2C(O)(c2ccccc2)C1O (stereo not given) | inactive | – |
| C[C@@H]1O[C@@H](O[C@H]2[C@H](O)[C@@H](O)[C@H](OC3CCC4(C)C5CCC(C)(C(CO)OC6OC(CO)C(O)C(O)C6O)CC5=CCC4C3(C)C)O[C@@H]2CO)[C@H](O)[C@H](O)[C@H]1O (stereo not given in full) | inactive | – |
| CNC(=O)c1ccccc1Nc1nc(Nc2ccc3c(c2OC)CCC[C@@H](N2CCN(CCO)CC2)C3)ncc1Cl | inactive | – |
| CC1(O)CCCC2(C)C1CCC13CC(CO)C(CCC12)C3 (stereo not given) | inactive | – |
| C=C1C(O)CC2C(C(=O)O)=COC(O[C@@H]3O[C@H](COC(=O)/C=C/c4ccc(O)cc4)[C@@H](O)[C@H](O)[C@H]3O)C12 (stereo not given in full) | inactive | – |
| Cc1nc2sc(C(=O)NCc3ccncc3)c(N)c2c(C)c1Cl | inactive | – |
| CCC(C)C(=O)OC1CC(C)C=C2C=CC(C)C(CCC(O)CC(O)CC(=O)O)C21 (stereo not given) | inactive | – |
| O=C(O)c1cccc(S(=O)(=O)N2CCc3ccccc3C2)c1 | inactive | – |
| COc1cc(O)c2c(c1)C1=CC(O)C(O)CC1(C)OC2=O (stereo not given) | inactive | – |
| C/C=C/C=C/C(O)=C1\C(=O)[C@]2(C)C3C(C(=O)CC/C=C/C)=C(O)C4(C)C1[C@]1(C)O[C@@]4(O)[C@@]3(C)O[C@@]12O | inactive | – |
| COc1c2cc(c(O)c1OC)-c1cc(ccc1O)CCC(O)CCCC2 (stereo not given) | inactive | – |
| Cc1ccc(NC(=O)Nc2cc(C(F)(F)F)ccc2F)cc1Nc1ccc2c(c1)NC(=O)/C2=C\c1ccc[nH]1 | inactive | – |
| CNC(=O)c1ccccc1Nc1cc(Nc2ccc(N3CCOCC3)cc2OC)ncc1C(F)(F)F | inactive | – |
| COc1ccc(Cl)c(Nc2nc3ccccc3nc2NS(=O)(=O)c2cccc(NC(=O)C(C)(C)N)c2)c1 | inactive | – |

Source: PubChem BioAssay (NCATS)
